Measurements reported in PubChem BioAssay (NCI).
About 79,000 compounds went through this panel and 15% of them were active in at least one assay; those are over-represented in the sample as a whole. A number with no mark means an inactive call. The source made the active and inactive calls. No stated cut-off is given here; in the data, active means growth inhibition above about 70%; inactive means the rest.

assay: NCI Yeast Anticancer Drug Screen. Data for the cln2 rad14 strain (AID 165);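 further: 0% = growth equal to vehicle treated cultures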; conditions: S. cerevisiae cln2 rad14 strain, at 50.0 µM, stronger effect = higher value
Summary of the method: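 Test compounds were added to cln2 rad14 yeast cultures; inhibition of growth was then determined by comparison with vehicle treatment.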

Structure (SMILES)	growth inhibition
Cc1cc(O)c(C(=O)/C=C/c2cccnc2)c(=O)[nH]1	16.3%
Oc1ccccc1C(=NNc1ccccc1)c1ccccc1O	95.8% (active)
Cn1c(=S)c2[nH]c(SCCN3CCCCC3)nc2n(C)c1=O	54.5%
Cc1cc(=O)n(-c2cc3cccccc-3n2)[nH]1	70.3% (active)
CC(=O)OCC1OC(n2c(O)c(N=NC(N)=S)c3ccc([N+](=O)[O-])cc32)C(OC(C)=O)C1OC(C)=O (stereo not drawn)	-1.15%
COC(=O)NNc1c([N+](=O)[O-])cnn(-c2ccccc2)c1=O	30%
CC(=O)N(C1=C(Cl)C(=O)c2ccccc2C1=O)c1ccc(F)cc1	94.4% (active)
COC(=O)CC1c2cc(OC)c3cccc(OC)c3c2CCC1(C)C(=O)OC (stereo not drawn)	73% (active)
CC[n+]1c(/C=C/c2ccc(N(C)C)cc2)ccc2ccccc21	99% (active)
COc1ccc(SC2=C(N(C)C)C(=O)c3ccccc3C2=O)cc1	22.8%
C1=C(c2ccccc2)C(=Nc2ccccc2)SC1=Nc1ccccc1	99.3% (active)
Cc1c(O)c(Br)c(Br)c(Br)c1Br	94.7% (active)
CC1(C)OC(C(COC(=O)c2ccc([N+](=O)[O-])cc2)OS(=O)(=O)c2ccc([N+](=O)[O-])cc2)C(C(SCc2ccccc2)SCc2ccccc2)O1 (stereo not drawn)	7.75%
Cc1cccc(Cc2ccc(Cl)cc2)c1O	99.3% (active)
C=C(CN(C)C)C(=O)c1ccccc1[N+](=O)[O-]	-25.4%
CCCCN(CCCC)CC(O)c1cc(-c2ccc(Cl)cc2)nc2c(C)cccc12 (stereo not drawn)	95.8% (active)
O=C(Nc1ccc(Cl)cc1)NS(=O)(=O)c1c(-c2ccccc2)oc2ccccc2c1=O	93.3% (active)
Cc1cc(CN(Cc2ccccc2)Cc2nc3ccccc3[nH]2)c(O)c(CN(Cc2nc3ccccc3[nH]2)Cc2nc3ccccc3[nH]2)c1	67.3%
COC1=CC2=CCC3C(CCC4(C)C(C(C)=O)CCC34)C2(C)CC1 (stereo not drawn)	0.75%
OC(C1CCCCN1)C1CC(c2ccccc2)Nc2c(Cl)cc(Cl)cc21 (stereo not drawn)	99% (active)

Structure (SMILES)	growth inhibition
CN(C)C1=C(Cl)C(=O)c2ccccc2C1=O	34.8%
CCCCCNC(=O)C1C(=O)N(CCCCC)C(=O)/C1=N\N (stereo not drawn)	79.7% (active)
O=C(Nc1ccc(Cl)cc1)OCCOCCOC(=O)Nc1ccc(Cl)cc1	98.2% (active)
CCCC(CC)c1c(O)c(O)c(C(CC)CCC)c(C(CC)CCC)c1C(CC)CCC (stereo not drawn)	97.7% (active)
Cc1ccc(NC(=S)SCc2ccc3c(c2)OCO3)cc1Cl	98.8% (active)
CN(C)CCCNc1ccc(O)c2c1C(=O)c1ccccc1C2=O	67%
CC1=C(C(=O)Nc2ccc(Cl)c(Cl)c2)C(c2ccco2)C(C(=O)Nc2ccc(Cl)c(Cl)c2)=C(C)N1	88.2% (active)
Cc1ccccc1NC(=O)CSC(N)=O	55%
Cc1[nH]c2ccccc2c1C(C)CC(O)c1ccccc1 (stereo not drawn)	95.8% (active)
Cn1c(=O)ccc2cc(C(=O)c3ccccc3)ccc21	35.4%
c1ccc2c(c1)N=c1ccccc1=P21c2ccccc2Nc2ccccc21	89.5% (active)
Nc1[nH]cnc(=S)c1NC=O	0.4%
COC(=O)CCC(=O)c1ccc2c(c1)CC1(Cc3ccccc3C1)C2	17.6%
CCC[CH2][Sn]([CH2]CCC)([O]C(=O)c1cc(F)cc(F)c1)[O][Sn]([CH2]CCC)([CH2]CCC)[O]C(=O)c1cc(F)cc(F)c1	85.8% (active)
CCOC(=O)CSC(=S)Nc1ccc(Cl)cc1	-26.8%
CC1(C)CC(=O)C(C(c2ccc3c(c2)OCO3)N2CCOCC2)C(=O)C1 (stereo not drawn)	98.2% (active)
COC(=O)c1c(C)cccc1C(=O)c1c(C)cc(C)cc1C	15.2%
C=C1C(=O)OC2CC3(C)CC(O)C(O)C(=C)C3CC12 (stereo not drawn)	91.5% (active)
CCOC(=O)C1=C(N)N(S(=O)(=O)c2ccc(C)cc2)CCC(C(=O)OC)=C1	-3.15%

assay: NCI Yeast Anticancer Drug Screen. Data for the bub3 strain (AID 167); conditions: S. cerevisiae bub3 mutant strain, at 5.0 µM (retest, dose inferred, filed as 0.5), stronger effect = higher value
Summary of the method: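 Whole-cell yeast assay. The mutant strain was incubated with compounds, and growth inhibition was determined by comparison with vehicle-treated cells.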

Structure (SMILES)	growth inhibition
Cc1cc(O)c(C(=O)/C=C/c2cccnc2)c(=O)[nH]1	-16%
Oc1ccccc1C(=NNc1ccccc1)c1ccccc1O	42%
Cn1c(=S)c2[nH]c(SCCN3CCCCC3)nc2n(C)c1=O	37%
Cc1cc(=O)n(-c2cc3cccccc-3n2)[nH]1	-1%
CC(=O)OCC1OC(n2c(O)c(N=NC(N)=S)c3ccc([N+](=O)[O-])cc32)C(OC(C)=O)C1OC(C)=O (stereo not drawn)	6%
COC(=O)NNc1c([N+](=O)[O-])cnn(-c2ccccc2)c1=O	11%
CC(=O)N(C1=C(Cl)C(=O)c2ccccc2C1=O)c1ccc(F)cc1	57%
COC(=O)CC1c2cc(OC)c3cccc(OC)c3c2CCC1(C)C(=O)OC (stereo not drawn)	95% (active)
CC[n+]1c(/C=C/c2ccc(N(C)C)cc2)ccc2ccccc21	1%
COc1ccc(SC2=C(N(C)C)C(=O)c3ccccc3C2=O)cc1	-10%
C1=C(c2ccccc2)C(=Nc2ccccc2)SC1=Nc1ccccc1	53%
Cc1c(O)c(Br)c(Br)c(Br)c1Br	84% (active)
CC1(C)OC(C(COC(=O)c2ccc([N+](=O)[O-])cc2)OS(=O)(=O)c2ccc([N+](=O)[O-])cc2)C(C(SCc2ccccc2)SCc2ccccc2)O1 (stereo not drawn)	-2%
Cc1cccc(Cc2ccc(Cl)cc2)c1O	-6%
C=C(CN(C)C)C(=O)c1ccccc1[N+](=O)[O-]	1%
CCCCN(CCCC)CC(O)c1cc(-c2ccc(Cl)cc2)nc2c(C)cccc12 (stereo not drawn)	-7%
O=C(Nc1ccc(Cl)cc1)NS(=O)(=O)c1c(-c2ccccc2)oc2ccccc2c1=O	0%
Cc1cc(CN(Cc2ccccc2)Cc2nc3ccccc3[nH]2)c(O)c(CN(Cc2nc3ccccc3[nH]2)Cc2nc3ccccc3[nH]2)c1	3%
COC1=CC2=CCC3C(CCC4(C)C(C(C)=O)CCC34)C2(C)CC1 (stereo not drawn)	-17%
OC(C1CCCCN1)C1CC(c2ccccc2)Nc2c(Cl)cc(Cl)cc21 (stereo not drawn)	1%

Structure (SMILES)	growth inhibition
CN(C)C1=C(Cl)C(=O)c2ccccc2C1=O	14%
CCCCCNC(=O)C1C(=O)N(CCCCC)C(=O)/C1=N\N (stereo not drawn)	5%
O=C(Nc1ccc(Cl)cc1)OCCOCCOC(=O)Nc1ccc(Cl)cc1	-7%
CCCC(CC)c1c(O)c(O)c(C(CC)CCC)c(C(CC)CCC)c1C(CC)CCC (stereo not drawn)	-1%
Cc1ccc(NC(=S)SCc2ccc3c(c2)OCO3)cc1Cl	15%
CN(C)CCCNc1ccc(O)c2c1C(=O)c1ccccc1C2=O	92% (active)
CC1=C(C(=O)Nc2ccc(Cl)c(Cl)c2)C(c2ccco2)C(C(=O)Nc2ccc(Cl)c(Cl)c2)=C(C)N1	10%
Cc1ccccc1NC(=O)CSC(N)=O	1%
Cc1[nH]c2ccccc2c1C(C)CC(O)c1ccccc1 (stereo not drawn)	3%
Cn1c(=O)ccc2cc(C(=O)c3ccccc3)ccc21	-7%
c1ccc2c(c1)N=c1ccccc1=P21c2ccccc2Nc2ccccc21	97% (active)
Nc1[nH]cnc(=S)c1NC=O	0%
COC(=O)CCC(=O)c1ccc2c(c1)CC1(Cc3ccccc3C1)C2	25%
CCC[CH2][Sn]([CH2]CCC)([O]C(=O)c1cc(F)cc(F)c1)[O][Sn]([CH2]CCC)([CH2]CCC)[O]C(=O)c1cc(F)cc(F)c1	49%
CCOC(=O)CSC(=S)Nc1ccc(Cl)cc1	-9%
CC1(C)CC(=O)C(C(c2ccc3c(c2)OCO3)N2CCOCC2)C(=O)C1 (stereo not drawn)	20%
COC(=O)c1c(C)cccc1C(=O)c1c(C)cc(C)cc1C	2%
C=C1C(=O)OC2CC3(C)CC(O)C(O)C(=C)C3CC12 (stereo not drawn)	0%
CCOC(=O)C1=C(N)N(S(=O)(=O)c2ccc(C)cc2)CCC(C(=O)OC)=C1	1%
